High-throughput results (PubChem BioAssay)
The list is not random: actives were taken first. Their share in the collection is about 2.1%.
Abeta yeast res – A-beta toxicity reversal in yeast; yeast expressing A-beta42, growth rescue, OD600, 48 h; response scale: 0% DMSO, 100% iron-clioquinol control; Potency, µM (doses to about 46.1 µM), actives largely listed as activators; 0.063% of 410,000 active; AID 1347071; further: nearly all actives have a fitted effect of over 55% in size
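Yeast growth medium received pinned compounds, then yeast cells expressing toxic A-beta were added; plates incubated at 30 C for 48 hr. Growth read as absorbance at 600 nm, normalized to DMSO and equimolar FeCl3 plus clioquinol controls.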
FUS yeast rescue – suppressors of FUS proteinopathy in yeast. S. cerevisiae FUS-expressing, growth rescue, OD600, 24 h. Potency, µM (titrated, usually from 76.6 µM), most hits filed as activators. 0.24% of 390,000 active. AID 1347120;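 further: plate controls were DMSO vehicle for no effect and reference control for full effect; nearly all actives have a fitted effect of over 55% in size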
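Galactose (2%) drives FUS expression in yeast precultured in raffinose; seeding density OD 0.005. Test compounds incubated 24hr at 30C and 99% humidity before absorbance at 600 nm was measured.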
aSyn rescue – inhibitors of alpha-synuclein toxicity in yeast. 0.14% of 370,000 active. Yeast expressing alpha-synuclein, growth rescue, BacTiter-Glo, 24 h. Potency, µM (series often up to 46.1 µM), for the others: top-dose growth rescue (activation), hits mostly activators; further: % of control where 0% means no effect; nearly all actives have a fitted effect of over 65% in size
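Readout is rescue of growth in alpha-synuclein-expressing yeast, so inhibitors of toxicity appear as activators. Growth after 24 hr at 30 deg C in galactose medium is quantified by luminescence.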
TDP43 rescue – inhibitors of TDP-43 toxicity in yeast | TDP-43 expressing yeast growth rescue, BacTiter-Glo, 24 h | Potency, µM (titrated, usually from 46.1 µM), inactives show top-dose growth rescue (activation), usual class: activators | 1.8% of 410,000 active; further: % of control where 0% means no effect; nearly all actives have a fitted effect of over 50% in size
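Cell-based yeast growth screen: TDP-43 expression induced in galactose, inoculum OD600=0.02 after raffinose pregrowth to mid-log. Read-out BacTiter-Glo luminescence at 24 hr, 30 deg C; inhibition of toxicity seen as signal increase.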
Starred values were filed as active, the others as inactive; ! = repeats disagree. The call rests on the fitted dose curve; in most records, active means well fitted curve in the direction sought with a large enough effect; inconclusive means small, poorly fitted or top-dose-only effect, or another doubt; inactive means no such curve, though single readings can be large; an effect the other way counts as inactive or inconclusive. Potency means the concentration at half of the fitted maximal effect.

Results for CCCCN1CCN(C(=O)C2CCCN(C(=O)c3ccc4c(c3)NC(=O)CS4)C2)CC1 (stereo not given) ?
FUS yeast rescue: inactive

What do the screens show for `COC(=O)C[C@H]1CC[C@H]2[C@H](COc3ccc(NC(=O)C4CCOCC4)cc3C(=O)N2C)O1`?
FUS yeast rescue: inactive

Results for Cc1cccc(-n2cc(-c3ccccc3)c3c(NC4CCCC4)ncnc32)c1 ?
Abeta yeast res: inactive; FUS yeast rescue: inactive; TDP43 rescue: 20µM*

What do the screens show for `O=S(=O)(Nc1ccc(F)cc1F)c1ccc(Br)s1`?
Abeta yeast res: inactive; FUS yeast rescue: inactive; TDP43 rescue: 20µM*

What do the screens show for `c1ccc(CNc2ncnc3nc(N4CCOCC4)[nH]c23)cc1`?
aSyn rescue: 14%

Results for COc1ccccc1C(=O)O/N=C(/c1ccncc1)c1ccc([N+](=O)[O-])cc1 ?
Abeta yeast res: inactive; aSyn rescue: 14%; TDP43 rescue: 28µM*

What do the screens show for `O=C(Nc1ccccc1)C1=C[C@H](c2coc3ccccc3c2=O)C[C@H](OCc2ccc(CO)cc2)O1`?
Abeta yeast res: inactive; FUS yeast rescue: inconclusive; aSyn rescue: 1%; TDP43 rescue: 20µM*

How did COc1ccc(C(=O)NC(=S)NNC(=O)c2cnccn2)cc1OC do in these assays?
Abeta yeast res: inactive; aSyn rescue: 0%; TDP43 rescue: -15%

How did COc1ccc(CSCC(=O)Nc2ccc(S(=O)(=O)N3CCCCCC3)cc2)cc1 do in these assays?
Abeta yeast res: inactive; aSyn rescue: 4%; TDP43 rescue: 18µM*

What do the screens show for `CC(c1ccccc1)n1cc(C(=O)N2CCCN(Cc3ccccc3)CC2)nn1` (stereo not given)?
FUS yeast rescue: inactive

How did CCCCNC(=S)N1CCC(Cc2ccccc2)CC1 do in these assays?
Abeta yeast res: 18µM*; FUS yeast rescue: inactive; aSyn rescue: -9%; TDP43 rescue: 11%

What do the screens show for `O=C(Nc1nc2ncccn2c1-c1ccc(C(F)(F)F)cc1)c1ccccc1`?
FUS yeast rescue: inactive

What do the screens show for `O=C(Nc1nnc(-c2cccs2)o1)c1cccc(F)c1`?
Abeta yeast res: 11µM*; FUS yeast rescue: inactive; aSyn rescue: 29%; TDP43 rescue: 13µM*

What do the screens show for `Cc1nc(NCc2ccccn2)c2c3c(sc2n1)CCCC3`?
Abeta yeast res: inactive; FUS yeast rescue: inactive; aSyn rescue: 0%; TDP43 rescue: 22%

What do the screens show for `O=C(Nc1cccc(-c2csc(Nc3ccccc3)n2)c1)c1ccccc1`?
Abeta yeast res: inactive; FUS yeast rescue: inactive; aSyn rescue: -22%; TDP43 rescue: 6.3µM*

How did O=C(Nc1cccc2ccccc12)/C(Cl)=C/c1ccccc1 do in these assays?
Abeta yeast res: inactive; FUS yeast rescue: inactive; aSyn rescue: -9%; TDP43 rescue: 16µM*

Results for CCOc1ccc(N2CC(c3nc4ccccc4n3Cc3ccccc3F)CC2=O)cc1 (stereo not given) ?
Abeta yeast res: inactive; FUS yeast rescue: inactive; TDP43 rescue: 1%

How did O=S(=O)(NCc1ccco1)c1cnc(Cl)c(Br)c1 do in these assays?
Abeta yeast res: inactive; aSyn rescue: inconclusive; TDP43 rescue: 14µM*

What do the screens show for `CCCCCS(=O)(=O)c1oc(-c2cccs2)nc1S(=O)(=O)c1ccc(C)cc1`?
Abeta yeast res: inactive; FUS yeast rescue: inactive; TDP43 rescue: 11%

Results for Cc1ccccc1C(=O)N1CCc2c([nH]c3ccccc23)C1C(F)(F)F (stereo not given) ?
Abeta yeast res: inactive; FUS yeast rescue: inactive; aSyn rescue: 13%; TDP43 rescue: 22µM*

Results for O=C(Nc1nnc(-c2ccccc2)o1)c1cc(Cl)sc1Cl ?
Abeta yeast res: inconclusive; FUS yeast rescue: inactive; aSyn rescue: 3.2µM*; TDP43 rescue: -4%

How did NC(=S)N/N=C/c1ccc(-c2ccccc2)o1 do in these assays?
Abeta yeast res: inconclusive; FUS yeast rescue: inactive; aSyn rescue: 10%; TDP43 rescue: 11µM*

What do the screens show for `Cc1cnc(C=NNC(N)=S)c2cccc(N)c12`?
Abeta yeast res: inactive; aSyn rescue: -22%; TDP43 rescue: 6%

How did COc1ccc(C(C)(O)c2nc(-c3csc4ccccc34)cs2)cc1 (stereo not given) do in these assays?
Abeta yeast res: inconclusive; FUS yeast rescue: inactive; aSyn rescue: 27%; TDP43 rescue: 22µM*

How did COC(=O)CC1(c2ccccc2)C(=O)c2ccccc2C1=O do in these assays?
Abeta yeast res: inactive; FUS yeast rescue: inactive; aSyn rescue: 6%; TDP43 rescue: -13%

Results for COc1ccc(C2=CC(=O)OC3(CCCC3)O2)cc1 ?
Abeta yeast res: inactive; FUS yeast rescue: inactive; aSyn rescue: 0%; TDP43 rescue: 16µM*

How did CCCNC(=O)NC(=O)CSc1cccc(C(F)(F)F)c1 do in these assays?
Abeta yeast res: inactive; FUS yeast rescue: inactive; aSyn rescue: 4%; TDP43 rescue: 18µM*

How did COc1ccc2[nH]cc(CCN=C(NC(=O)c3ccccc3C)Nc3nc(C)cc(C)n3)c2c1 do in these assays?
Abeta yeast res: inactive; FUS yeast rescue: inactive; aSyn rescue: -3%; TDP43 rescue: 4%

What do the screens show for `CCN(CC)c1ccc(-c2nc(-c3ccccc3C)no2)cc1[N+](=O)[O-]`?
Abeta yeast res: inactive; FUS yeast rescue: inactive; TDP43 rescue: 2%

What do the screens show for `CC(=O)c1ccc(NC(=O)c2nc(-c3ccccc3)n(-c3ccccc3)n2)cc1`?
Abeta yeast res: inactive; FUS yeast rescue: inactive; TDP43 rescue: 18µM*

How did Cc1nc(NC(=O)c2ccco2)sc1-c1csc(Nc2ccc(Cl)cc2)n1 do in these assays?
Abeta yeast res: inactive; FUS yeast rescue: 22µM*; aSyn rescue: -6%; TDP43 rescue: inconclusive

How did Cc1cc(Oc2ccc(-c3ccccc3)cc2)n2ncnc2n1 do in these assays?
Abeta yeast res: inactive; FUS yeast rescue: inactive; aSyn rescue: 13%; TDP43 rescue: 18µM*

What do the screens show for `Cc1ccc(/C=N/NC(=S)N2CCOCC2)cc1`?
Abeta yeast res: inconclusive; aSyn rescue: 0%; TDP43 rescue: 22µM*

What do the screens show for `O=C(NC1CCSc2ccccc21)c1cc([N+](=O)[O-])ccc1N1CCOCC1` (stereo not given)?
Abeta yeast res: inactive; FUS yeast rescue: inactive; aSyn rescue: -1%; TDP43 rescue: 35µM*

How did COc1ccc(-c2csc(C(O)c3cccc(OC)c3)n2)cc1 (stereo not given) do in these assays?
Abeta yeast res: inconclusive; FUS yeast rescue: inactive; aSyn rescue: 3.5µM*; TDP43 rescue: 20µM*

Results for NC(=S)N=Nc1ccc(O)cc1 ?
Abeta yeast res: inactive; aSyn rescue: -15%; TDP43 rescue: 13µM*

What do the screens show for `Cc1ccc2sc(N(Cc3cccnc3)C(=O)CCOc3ccccc3)nc2c1C`?
Abeta yeast res: inactive; FUS yeast rescue: inactive; TDP43 rescue: 0%
